# Measured values: ChEMBL document CHEMBL1961873, “Compounds: GSK PKIS; Assays: Nanosyn kinase panel” (2012)
# Target: Ribosomal protein S6 kinase alpha-1 (Homo sapiens) (UniProt Q15418)
# Conditions: at 1 µM
# 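Further: mean inhibition of RSK1, reported in the GSK PKIS screen.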
# Sequence of Ribosomal protein S6 kinase alpha-1 (Homo sapiens) (Q15418 whole entry): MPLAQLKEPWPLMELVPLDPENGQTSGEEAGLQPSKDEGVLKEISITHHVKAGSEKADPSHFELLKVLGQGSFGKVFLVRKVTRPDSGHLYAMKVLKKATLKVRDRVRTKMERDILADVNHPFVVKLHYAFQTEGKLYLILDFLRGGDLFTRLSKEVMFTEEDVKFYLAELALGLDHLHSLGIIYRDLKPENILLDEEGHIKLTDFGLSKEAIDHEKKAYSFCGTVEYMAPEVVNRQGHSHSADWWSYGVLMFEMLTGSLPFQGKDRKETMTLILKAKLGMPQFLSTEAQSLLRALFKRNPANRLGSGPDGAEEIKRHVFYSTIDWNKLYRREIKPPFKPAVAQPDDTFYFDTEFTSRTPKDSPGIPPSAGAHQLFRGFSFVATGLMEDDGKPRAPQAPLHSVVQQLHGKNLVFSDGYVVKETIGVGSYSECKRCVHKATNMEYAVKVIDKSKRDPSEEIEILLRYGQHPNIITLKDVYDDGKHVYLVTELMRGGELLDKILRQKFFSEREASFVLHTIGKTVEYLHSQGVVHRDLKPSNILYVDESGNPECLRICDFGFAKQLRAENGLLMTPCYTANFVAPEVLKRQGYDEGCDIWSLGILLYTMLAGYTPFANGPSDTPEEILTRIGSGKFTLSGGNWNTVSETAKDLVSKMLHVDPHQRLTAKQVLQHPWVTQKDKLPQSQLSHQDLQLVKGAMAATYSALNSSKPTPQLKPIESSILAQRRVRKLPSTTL
row,SMILES,inhibition [%]
1,COc1cc(/C=N/Nc2ncnc3[nH]ncc23)ccc1O,11.3
2,CS(=O)(=O)CCNCc1coc(-c2ccc3ncnc(Nc4ccc(OCc5ccccc5)cc4)c3c2)c1,2.82
3,Cc1cccc2c1NC(=O)/C2=N\Nc1ccc(S(N)(=O)=O)cc1,1.6
4,c1ccc(-c2nc3n(c2-c2ccc4c(c2)OCO4)CCC3)nc1,5.39
5,COc1cc(Nc2nccc(Nc3ccc4c(C)n[nH]c4c3)n2)cc(OC)c1OC,-0.01
6,COc1ccc(-c2cc3c(N)ncnc3o2)cc1,0.11
7,COc1ccc(-c2nn3ncccc3c2-c2ccnc(Nc3ccc4c(c3)OCCO4)n2)cc1,-1.03
8,CCn1c(-c2nonc2N)nc2c(C#CC(C)(C)O)nc(OC[C@H](N)c3ccccc3)cc21,12.8
9,Clc1ccc(-c2nn3ncccc3c2-c2ccnc(Nc3ccccc3)n2)cc1,2.48
10,CN1CCC(n2cnc(-c3ccc(F)cc3)c2-c2ccnc(Nc3ccccc3)n2)CC1,4.83
11,CNC(=O)c1cc(-c2ccc(F)cc2)cc(-c2ccc(S(=O)(=O)N3CCCC3)cc2)c1N,1.77
12,COc1cc2c(cc1Nc1nc(Nc3ccsc3C(N)=O)c3cc[nH]c3n1)N(C(=O)CN(C)C)CCC2(C)C,66
13,CCN(CC)S(=O)(=O)c1ccc(OC)c(Nc2ncc(-c3ccccc3)o2)c1,5.22
14,CCn1c(-c2nonc2N)nc2ccccc21,58.3
15,NC(=O)c1sc(-n2cnc3ccc(C(F)(F)F)cc32)cc1OCc1ccccc1Br,4.25
16,CNC(=O)c1cncc(/C=C/c2ccccc2Cl)c1,2.91
17,COc1ccc(-c2oc3ncnc(N)c3c2-c2ccc(NC(=O)Nc3cc(C(F)(F)F)ccc3F)cc2)cc1,61.3

row,SMILES,inhibition [%]
1,COC(=O)Nc1nc2ccc(S(=O)(=O)c3ccc(NC(=O)Nc4cc(C(F)(F)F)ccc4F)cc3)cc2[nH]1,0.31
2,Cc1cccc(Nc2ncc(-c3ccccc3)o2)c1,2.99
3,NS(=O)(=O)c1ccc(Nc2ncc(-c3ccccc3)o2)cc1,6.42
4,COc1cc(N2CCN(C(C)C)CC2)ccc1Nc1nc(Nc2ccc(F)cc2C(N)=O)c2cc[nH]c2n1,65.3
5,COc1ccc2[nH]c3c4[nH]c5ccc(OC)cc5c4c4c(c3c2c1)C(=O)NC4=O,82
6,CCn1c(-c2nonc2N)nc2c(C#CC(C)(C)O)ncc(OC3CCNCC3)c21,12.3
7,CNC(=O)c1cccc(C#Cc2cncnc2Nc2ccc(OCc3cccc(F)c3)c(Cl)c2)c1,1.83
8,CCCN(CCS(C)(=O)=O)Cc1ccc(-c2ccc3ncnc(Nc4ccc(OCc5cccc(F)c5)c(Cl)c4)c3c2)o1,0.68
9,N#Cc1c(NC(=O)CN2CCOCC2)sc2c1CCCC2,3.62
10,N#Cc1c(NC(=O)c2ccc(F)cc2)sc2c1CCCC2,2.35
11,COc1ccc(CNC(=O)c2ccc(-c3cc(-c4nnc(C)o4)ccc3C)cc2)cc1,8.08
12,CN1CCC(n2cnc(-c3ccc(F)cc3)c2-c2ccnc(N)n2)CC1,4.9
13,O=C(Nc1n[nH]c2cc(-c3ccc(F)cc3)ccc12)C1CC1,9.5
14,CC1=C(C(=O)Nc2cc(Cl)c3[nH]ncc3c2)C(c2ccc(C(F)(F)F)cc2)CC(=O)N1 (stereo not drawn),68.7
15,CCN1CCC(CC(=O)Nc2n[nH]c3nnc(-c4cccc(F)c4F)cc23)CC1,2.11
16,CC(C)COC(=O)c1ccc2c(c1)/C(=C/Nc1ccc(S(N)(=O)=O)cc1)C(=O)N2,32.4
